Bioassay records deposited in PubChem by National Center for Advancing Translational Sciences (NCATS).
Tau ThT inhib: inhibitors of human tau fibril formation, thioflavin T binding; Potency, µM (series often up to 57.4 µM), hits mostly inhibitors; 270,000 compounds, 2.1% hits; P10636; recombinant tau K18 P301L, heparin-induced fibrillization, ThT fluorescence; AID 1460; also: nearly all actives have a fitted effect of over 55% in size
Target sequence (P10636 561-689 P618L limits assumed): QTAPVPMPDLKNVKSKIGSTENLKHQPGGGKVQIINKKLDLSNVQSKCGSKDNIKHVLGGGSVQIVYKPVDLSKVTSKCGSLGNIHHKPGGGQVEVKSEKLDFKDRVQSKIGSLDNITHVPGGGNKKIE
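K18 P301L tau (15 uM + 0.24 uM Alexa 594-tagged), heparin 20 uM, NaOAc pH 7, 6 h 37 C; ThT 30 uM, 1 h RT, ex 450/em 510 nm.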
Tau fibril FP: inhibitors of human tau fibril formation | AID 1468 | Potency, µM (titrated, usually from 57.7 µM), usual class: inhibitors | P10636 | K18 P301L tau heparin fibrillization, Alexa594 FP, 6 h | 280,000 compounds, 0.39% hits; also: nearly all actives have a fitted effect of over 55% in size
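K18 P301L tau (15 uM unlabeled/0.24 uM Alexa 594-labeled, final) + compound + heparin 20 uM final; 100 mM NaOAc pH 7; 6 hr 37 C; ThT 30 uM final added, 1 hr RT; FP ex 555/em 632 nm.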
Tau fluor counter: counter-screen for tau fibril formation inhibitors. tau K18 P301L Alexa594 fluorescence, heparin fibrillization. Potency, µM (titrated, usually from 57.7 µM). 280,000 compounds, 0.93% hits; also: nearly all actives have a fitted effect of over 55% in size
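Human tau K18 P301L (15 uM unlabeled, 0.24 uM Alexa 594-labeled) in 100 mM sodium acetate pH 7 with 20 uM heparin, 6 hr at 37 C. ThT 30 uM added, 1 hr ambient; Alexa 594 FP and total fluorescence read at 555/632 nm.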
TRb-SRC2 inh: disrupts binding of human TR beta to SRC2; P10828; TRbeta-SRC2 peptide binding, fluorescence polarization; receptor liganded with 1 µM T3; Potency, µM (titrated, usually from 106 µM), hits mostly inhibitors; 280,000 compounds, 0.065% hits; AID 1469; also: nearly all actives have a fitted effect of over 50% in size
Target sequence (P10828 whole entry, looked up): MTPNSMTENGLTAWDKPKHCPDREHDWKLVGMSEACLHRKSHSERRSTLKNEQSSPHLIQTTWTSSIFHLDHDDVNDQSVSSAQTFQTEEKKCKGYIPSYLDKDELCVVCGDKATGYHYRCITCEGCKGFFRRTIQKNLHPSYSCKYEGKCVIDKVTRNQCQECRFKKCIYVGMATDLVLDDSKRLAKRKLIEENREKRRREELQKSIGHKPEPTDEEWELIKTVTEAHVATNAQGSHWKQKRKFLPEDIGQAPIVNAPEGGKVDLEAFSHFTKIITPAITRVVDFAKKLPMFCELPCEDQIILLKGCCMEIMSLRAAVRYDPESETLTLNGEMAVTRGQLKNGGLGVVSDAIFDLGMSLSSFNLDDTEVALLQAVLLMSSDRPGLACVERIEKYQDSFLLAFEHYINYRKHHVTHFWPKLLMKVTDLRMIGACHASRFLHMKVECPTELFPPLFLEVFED
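TRb LBD 0.6 uM + Texas Red SRC2 peptide 20 nM, 1 uM T3, Tris buffer w/ 5% DMSO; compound pinned, 5 h RT; FP read ex 555/em 632; normalized to unbound and bound controls.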
TR SRC2 fluor cs: counter-screen for TRb-SRC2 inhibitors: fluorescence interference; TRb/SRC2 Texas Red total fluorescence interference; Potency, µM (doses to about 106 µM); 280,000 compounds, 0.29% hits; AID 1479; active = well fitted curve in either direction with a large enough effect; inconclusive = small, poorly fitted or top-dose-only effect
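Human TRβ ligand-binding domain (0.6 uM) and Texas Red SRC2 peptide (20 nM) in Tris buffer with 1 uM T3 and 5% DMSO were incubated with pinned compound for 5 hr at ambient temperature. Total fluorescence was computed as S + 2P (555/632 nm).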
Numbers stand for hits; n = inactive; u = inconclusive; x = no result given; ! = not confirmed by another sample; [ ] = remark or other dose. Rows were chosen to be rich in hits. Some 3% of all compounds tested hit in one or more screens of this group. Unless noted, calls follow the shape of the dose curve; as a rule, active = well fitted curve in the direction sought with a large enough effect; inconclusive = small, poorly fitted or top-dose-only effect, or another doubt; inactive = no such curve, though single readings can be large; an effect the other way counts as inactive or inconclusive.

SMILES	Tau ThT inhib	Tau fibril FP	Tau fluor counter	TRb-SRC2 inh	TR SRC2 fluor cs
CCN(CC)c1ccc(N)cc1S(=O)(=O)Nc1ccccc1OC	25µM	u	n	n	n
CN(C)c1ccc(N/C=C/C(=O)c2ccc(F)cc2)cc1	2µM	n	u	n	n
COc1cc(CNc2ccc(N3CCOCC3)cc2)cc(Br)c1OC	u	n	n	n	n
O=C(CNC(=O)c1ccco1)N=Nc1c(O)n(CCc2ccccc2)c2ccccc12	u	n	n	n	n
O=C(CSc1nccn1Cc1ccco1)Nc1ccc(OC(F)(F)F)cc1	n	n	n	n	n
O=C(c1ccccc1)N1CCc2cc(CNS(=O)(=O)c3ccc(Cl)s3)ccc21	n	n	n	n	n
COc1ccc(-c2c(-c3ccc(O)cc3O)n[nH]c2C(F)(F)F)cc1	n	n	11µM[quencher]	n	n
COc1ccc(/C(C#N)=C/c2ccccn2)cc1	u	n	n	n	n
Cc1cc(/C=C2\SC(=S)NC2=O)c(C)n1C	u	n	n	n	n
COc1ccccc1-c1cnnc(N/N=C/c2ccc(-c3cccc(Br)c3)o2)n1	3.55µM	n	u	n	n
CCOc1ccc(N=C2NN=C(c3cc(C)n(CC4CCCO4)c3C)CS2)cc1 (stereo not given)	u	n	n	n	n
Cc1ccc(O)c(-c2cc3ccccc3[nH]2)c1	13µM	n	16µM[quencher]	n	n
Cc1nc2sc(C#N)c(N)c2c2c1CCCC2	n	n	n	n	n
O=C(Nc1nc(=S)ss1)c1ccc(Cl)cc1Cl	32µM	u	n	n	n
Cc1cc(-c2ccc(C)c(S(=O)(=O)N(C)c3ccc(C)c(C)c3)c2)on1	n	u	u	n	n
CC1(C)CC(=O)C2=C(C1)NC1=C(C(=O)c3ccccc31)C2c1cc([N+](=O)[O-])ccc1O (stereo not given)	14µM	n	16µM[quencher]	n	n
O=C(NCCS(=O)(=O)N1CCN(c2ccccc2F)CC1)c1ccccc1C(F)(F)F	n	n	n	n	u
C/C(=N\NC(=O)c1ccc(N/N=C(\C)c2ccc(O)cc2)cc1)c1ccc(O)cc1	3.2µM	u	16µM[quencher]	n	n
CC(CC(C)(C)C)CP(=O)(O)CC(C)CC(C)(C)C (stereo not given)	x	x	x	n	n
Cc1ccsc1/C=N/N=C1\C(=O)Nc2ccccc21	14.1µM	n	u	n	n
CC(C)C(=O)N(c1cc2sc(=O)oc2c2ccccc12)S(=O)(=O)c1cccs1	16µM	u	u	n	n
COc1ccccc1Oc1ccc(N/C=C/C(=O)c2ccco2)cc1	u	n	u	n	n
CC1=CC(=Nc2c(C)n(C)n(-c3ccccc3)c2=O)C=C(C)C1=O	11.2µM	u	u	n	n
CCN1/C(=C2/OC(=S)N(C)C2=O)Sc2ccccc21	n	n	n	n	n
CCN(C(=O)Cn1cc(C(=O)c2ccc(F)cc2)c(=O)c2ccc(C)nc21)c1cccc(C)c1	n	n	n	n	n
SMILES	Tau ThT inhib	Tau fibril FP	Tau fluor counter	TRb-SRC2 inh	TR SRC2 fluor cs
CCOc1ccc(C2Nc3cccc4cccc(c34)N2)cc1OC	3.55µM	u	u	n	n
COc1ccc(C)cc1NS(=O)(=O)c1ccc2c(c1)[C@H]1C=CC[C@H]1[C@@H](c1cccc(Cl)c1)N2	u	n	u	n	n
CCOc1ccc(NC(=O)c2c(NCc3ccc(C)o3)sc3c2CCCCC3)cc1	22.4µM	u	n	n	n
O=S(=O)(c1ccc2nc(Nc3ccc(Br)cc3F)ccc2c1)N1CCCCC1	n	u	u	n	n
Cc1cccc(OCC(=O)Nc2ccc3nc(Nc4cccc(Cl)c4)cc(C)c3c2)c1	u	n	u	n	u
Cc1ccc(NC(=S)NCCc2c[nH]c3ccccc23)cc1	u	u	u	n	n
CC(=O)c1ccc(NC(=O)C2CC(=O)N(Cc3ccccc3)C2)cc1 (stereo not given)	8.9µM	n	n	n	n
Cc1cc(S(=O)(=O)Nc2ccc(-c3ccc(N4CCCCCC4)nn3)cc2)c(C)cc1Cl	n	n	n	n	n
COc1ccc(Br)cc1C1CC(=O)N2CN(Cc3ccccc3)CSC2=C1C#N (stereo not given)	28µM	u	n	n	n
O=C(O)c1cc(C(=O)O)c(C(=O)N(Cc2cccc(Oc3ccccc3)c2)[C@H]2CCCc3ccccc32)cc1C(=O)O	x	x	x	n	n
Cc1ccc2c(CC(=O)Nc3ccc(S(=O)(=O)N4CCC(C)CC4)cc3)coc2c1	n	10µM	u	n	n
Cc1cccc(-n2ncc3c(Nc4ccc(C)c(Cl)c4)ncnc32)c1	n	8.9µM	u	n	n
Cc1ccc(NC(=S)NCCSc2ccc(Cl)cc2)cc1	n	u	u	n	n
CCCN(CCC)C(=O)Cn1c(SCc2cccc(F)c2)nc2cccnc21	n	n	n	n	n
CCOC(=O)c1ccc(NC2=CC(=O)C(=O)c3ccccc32)cc1	13µM	n	u	u	n
O=c1cc(-c2c(F)c(F)c(F)c(F)c2F)oc2c(F)c(F)c(F)c(F)c12	14µM	u	u	n	n
O=C(N/N=C1/C[C@@H](O)[C@@H](O)[C@@H]2[C@@H]3C(=O)N(c4cccc(Oc5ccccc5)c4)C(=O)[C@H]3CC[C@@H]12)OCc1ccccc1	n[11.5 µM]	n[11.6 µM]	n[11.6 µM]	n[11.2 µM]	n[11.2 µM]
O=C(c1ccc2c(c1)N(Cc1ccc(Cl)cc1)C(=O)c1ccccc1S2=O)N1CCOCC1 (stereo not given)	n	n	n	n	u
Cc1ccc(OCC(=O)Nc2ccc3nc(SCC(=O)N4CCCC4)sc3c2)cc1C	u	n	n	n	n
COc1ccc(NC(=O)c2ccco2)cc1NC(=O)c1ccc(OC(C)C)cc1	n	n	n	n	0.35µM[quencher]
Brc1ccc2ncnc(Nc3ccc(N4CCOCC4)cc3)c2c1	8.9µM	n	u	n	n
C/C(=N\NC(=O)c1cccc(N/N=C(\C)c2ccco2)c1)c1ccco1	u	n	n	n	n
COc1cccc(C(=O)/C=C/Nc2cc(C)ccc2O)c1	3.5µM	n	16µM[quencher]	n	n
OCCN(CCO)c1nc(N2CCCCC2)c2nc(N(CCO)CCO)nc(N3CCCCC3)c2n1	u	n	u	u	40µM![fluorescent]
COc1cc(OC)c(C2CC(=O)N3CN(C)CSC3=C2C#N)cc1OC (stereo not given)	u	u	n	n	n
COc1ccc(Nc2c3c(nc4ccc(NC(=O)c5cc(Cl)ccc5OC)cc24)CCCC3)cc1OC	7.1µM	n	u	n	n
O=C(CSCc1ccccc1)N1CCN(Cc2ccc3c(c2)OCO3)CC1	n	n	n	n	n
CCCCN(CC)CCNC(=O)C1CCN(c2nnc(C)c3c(C)n(-c4ccc(C)cc4)nc23)CC1	n	n	n	n	n
COc1cc(C2C3=C(Nc4nc(N)[nH]c(=O)c42)c2ccccc2C3=O)ccc1O (stereo not given)	11µM	n	n	n	n
CCc1ccc(OCC(=O)NC2CC(C)(C)NC(C)(C)C2)cc1	13µM	n	n	n	n
